# Compounds with a hit are over-represented: about 1.3% of the library has one in this group of screens.
# EPAC1 antagonist: EPAC1 (human) antagonism | O95398 | EPAC1 GEF assay, Rap1b-BODIPY-GDP exchange fluorescence | Potency, µM (top dose mostly 115 µM), for inactives: at the highest dose activity change, negative = inhibition, hits mostly inhibitors | 360,000 tested, 0.14% active | AID 720709;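 further: plate controls were vehicle for no effect and positive control for full effect; nearly all actives have a fitted effect of over 50% in size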
# EPAC2 antag: antagonists of human EPAC2. Q8WZA2. EPAC2 GEF exchange of Rap1B-BODIPY-GDP, fluorescence. Potency, µM (top dose mostly 114 µM), for the others: top-dose activity, negative = inhibition, usual class: inhibitors. 360,000 tested, 0.18% active. AID 720708; further: on the % scale 0 is the no-effect control and ±100 the full control effect; nearly all actives have a fitted effect of over 45% in size
# USP1 inh: USP1/UAF1 (human) deubiquitinase inhibition; recombinant USP1/UAF1, Ub-Rhodamine cleavage fluorescence; O94782; Potency, µM (series often up to 57.1 µM), inactives show at the highest dose activity change, negative = inhibition, actives largely listed as inhibitors; AID 743255; 390,000 tested, 0.23% active; further: on the % scale 0 is the no-effect control and ±100 the full control effect; nearly all actives have a fitted effect of over 60% in size
# Target sequence (O94782 whole entry, looked up): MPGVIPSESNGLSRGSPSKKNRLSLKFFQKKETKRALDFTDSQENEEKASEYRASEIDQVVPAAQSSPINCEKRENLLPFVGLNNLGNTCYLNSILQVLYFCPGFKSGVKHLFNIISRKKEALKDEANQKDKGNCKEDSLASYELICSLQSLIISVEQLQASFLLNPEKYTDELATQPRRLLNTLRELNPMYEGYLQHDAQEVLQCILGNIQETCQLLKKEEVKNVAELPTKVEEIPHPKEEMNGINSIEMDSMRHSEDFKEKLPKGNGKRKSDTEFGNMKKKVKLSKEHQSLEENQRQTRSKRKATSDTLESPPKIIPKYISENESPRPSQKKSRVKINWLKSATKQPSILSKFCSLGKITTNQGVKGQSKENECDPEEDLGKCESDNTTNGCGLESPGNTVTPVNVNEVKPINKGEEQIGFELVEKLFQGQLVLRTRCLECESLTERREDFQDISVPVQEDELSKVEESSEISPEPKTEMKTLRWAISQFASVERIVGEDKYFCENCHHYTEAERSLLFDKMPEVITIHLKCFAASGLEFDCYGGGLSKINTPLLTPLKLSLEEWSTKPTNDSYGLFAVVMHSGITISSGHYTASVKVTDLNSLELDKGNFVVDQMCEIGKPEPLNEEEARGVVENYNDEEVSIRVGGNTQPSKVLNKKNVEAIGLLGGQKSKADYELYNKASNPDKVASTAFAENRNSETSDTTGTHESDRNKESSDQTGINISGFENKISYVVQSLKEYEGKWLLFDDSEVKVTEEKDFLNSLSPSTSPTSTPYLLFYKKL
#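 High-throughput fluorogenic screen: 1nM USP1/UAF1 complex, Ub-Rho substrate 150nM final, 50mM HEPES pH 7.8 with 0.5mM EDTA, 0.1 mg/ml BSA, 1mM TCEP and 0.01% Tween-20.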
# EPAC1 ag: EPAC1 (human) agonism; O95398; EPAC1 agonist qHTS, biochemical assay; response scale: 100% = response to 6.5 mM cAMP; Potency, µM (top dose mostly 154 µM), for the others: at the top dose activation, usual class: activators; 360,000 tested, 0.073% active; AID 720707; further: nearly all actives have a fitted effect of over 60% in size
#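 Nucleotide exchange assay: 100 nM EPAC1 with 250 nM Rap1B loaded with BODIPY-GDP and 50 uM GDP, room temperature. Fluorescence (480/540 nm) read every 5 min for 30 min; signal change normalized to 6.5 mM cAMP as full agonist.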
# EPAC2 agonist: EPAC2 (human) agonism. EPAC2 activation, biochemical qHTS; response scale: 100% = 6.5 mM cAMP response. Potency, µM (doses to about 154 µM), for inactives: top-dose activation, actives largely listed as activators. 360,000 tested, 0.079% active. AID 720711; further: nearly all actives have a fitted effect of over 50% in size
#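 Each well held 100 nM EPAC2, 250 nM RAP1B-BODIPY-GDP and 50 uM GDP. Fluorescence, read at 5-min intervals to 30 min, was referenced to a 6.5 mM cAMP positive control.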
# 12-LOX inh: inhibitors of human 12S-lipoxygenase ALOX12; P18054; purified 12hLO, xylenol orange hydroperoxide absorbance; Potency, µM (titrated, usually from 108 µM), for the others: at the top dose activity change, negative = inhibition, hits mostly inhibitors; 580,000 tested, 1.1% active; further: on the % scale 0 is the no-effect control and ±100 the full control effect
#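 Purified human 12hLO at 150 nM in 25 mM Hepes, 0.01% Triton X-100, pH 7.0, preincubated 15 min at room temperature with compound. Reaction started with 40 uM arachidonic acid, 30 min at room temperature. Hydroperoxide measured by Fe-xylenol orange, 573/405 nm absorbance ratio.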
# * hit, by the source's call; ? = inconclusive; / = no result shown; ! = repeats disagree; [ ] = dose if it differs, or a comment. The call rests on the fitted dose curve; in most records, active means well fitted curve in the direction sought with a large enough effect; inconclusive means small, poorly fitted or top-dose-only effect, or another doubt; inactive means no such curve, though single readings can be large; an effect the other way counts as inactive or inconclusive. Potency means the concentration at half of the fitted maximal effect.
SMILES,EPAC1 antagonist,EPAC2 antag,USP1 inh,EPAC1 ag,EPAC2 agonist,12-LOX inh
Oc1ccc(/C=N/N2CCN(C3c4ccccc4-c4ccccc43)CC2)cc1O,-29%,-1%,-26%,23%,8%,18µM*
CC1=C(Cc2cc3ccc(=O)oc3cc2O)CC(C)(C)CC1,/,/,/,/,/,6.3µM*
COc1ccc2nc(N3C(=O)C(O)=C(C(=O)c4ccco4)C3c3ccc(OC)c(OC)c3)sc2c1 (centres undefined),-5%,3%,?,1%,-2%,40µM*
CC1(C)CC[C@]2(C(=O)O)CC[C@]3(C)C(=CC[C@@H]4[C@@]5(C)CC[C@H](O[C@@H]6O[C@H](C(=O)O)[C@@H](O)[C@H](O[C@@H]7OC[C@H](O)[C@H](O)[C@H]7O)[C@H]6O)C(C)(C)[C@@H]5CC[C@]43C)[C@@H]2C1,50µM*,6%,-30%,-25%,-8%,-24%
COC(=O)C1=CC(=O)C=C(OC)[C@@]12Oc1cc(C)cc(OC)c1C2=O,/,/,/,/,/,4.5µM*
COc1ccccc1N(CC(=O)Nc1cc(C)on1)S(=O)(=O)c1ccc(Cl)cc1,-4%,-12%,-18%,-2%,4µM*,0%
Cc1cc(/C=C2\SC(=S)NC2=O)c(C)n1-c1cccc(O)c1,?,-16%,-20%,7%,15%,40µM*
O=C(NC(=S)Nc1cccc(Cl)c1N1CCCCC1)c1ccc2c(c1)OCCO2,2%,-7%,-9%,4%,8%,16µM*
COc1ccc2ccccc2c1C1CC(=O)N2CN(C3CCCCC3)CSC2=C1C#N (centres undefined),-8%,-1%,?,13%,8%,18µM*
Cc1cccc(-n2c(O)c(C=Nc3ccccc3-c3n[nH]c(=S)[nH]c3=O)c3ccccc3c2=O)n1,-23%,12%,-23%,-12%,1%,?
O=C(/C=C/NCc1ccccc1)C(F)(F)F,/,/,/,/,/,-4%
CN1CCC(OC2CCN(C(=O)CCCc3ccccc3)CC2)CC1,/,/,/,/,/,-1%
O=C1N/C(=N/Nc2ccccc2)S/C1=C\c1ccccc1,2%,-7%,-11%,7%,11%,5.6µM*
Clc1ccc(N=c2ssnc2Cl)cc1,-2%,6%,-23%,5%,3%,?
Cc1ccc(SCC(=O)NC(C)(C#N)C2CC2)c(C)c1 (centres undefined),/,/,/,/,/,35µM*
O=c1oc2ccc(Cl)cc2cc1-c1csc(Nc2ccccc2)n1,/,/,/,/,/,20µM*
Cc1cc2n(CC(O)COc3ccccc3)c(=O)c3ccccc3n2n1 (centres undefined),/,/,/,/,/,36%
O=C(Nc1ccc(Cl)cc1)c1csc(C(O)c2cccc(OC(F)(F)F)c2)n1 (centres undefined),/,/,/,/,/,14µM*
Cn1c2ccccc2c2ccc3c(c21)C(=O)C=CC3=O,-27%,-29%,?,5%,7%,?
O=C(c1ccco1)N(CCC(c1ccccc1)c1ccco1)Cc1ccccc1 (centres undefined),89µM*,?,-18%,2%,4%,?
COc1ccc(/C=N/NC(=O)CCN2CCN(c3ccccc3)CC2)c(OC)c1OC,2%,8%,-7%,-2%,0%,-11%
Cc1ccc2[nH]c(=O)c(CN(CCc3ccccc3)C(c3nnnn3Cc3ccco3)C(C)C)cc2c1 (centres undefined),-15%,-13%,-13%,5%,6%,11µM*
O=C(Nc1ccc(O)c(-c2nc3ccccc3o2)c1)c1ccccc1Br,/,/,/,/,/,9%
Cc1ccccc1NC(=O)CSc1nc(N)c(C#N)c(-c2cccs2)c1C#N,10%,11%,-26%,-17%,-1%,-5%
COCC(=O)Oc1c(Sc2ccccc2[N+](=O)[O-])c(C)nn1C(C)(C)C,-4%,56µM*,-18%,-4%,-10%,-18%
SMILES,EPAC1 antagonist,EPAC2 antag,USP1 inh,EPAC1 ag,EPAC2 agonist,12-LOX inh
CN1CCN([C@@H]2[C@H](O)[C@H](CO)O[C@@H]2CN(Cc2ccc(Cl)cc2)Cc2cccc(Cl)c2)CC1,/,/,/,/,/,14µM*
Cc1ccc(NC(=S)NNc2ncc(C(F)(F)F)cc2Cl)cc1,-20%,1%,-7%,-2%,6%,-10%
COc1ccc(/C=C2\SC(=S)N(CCC(=O)N3CCCCC3)C2=O)cc1,-12%,-4%,-5%,3%,-4%,-28%
Cc1ccccc1CS(=O)(=O)N1CCC(C(=O)NC23CC4CC(CC(C4)C2)C3)CC1,/,/,/,/,/,5%
C=CCn1c(SCC(=O)c2ccccc2)nc2c1c(=O)[nH]c(=O)n2C,/,/,/,/,/,-7%
COc1ccc(OC)c(NC(=O)Cc2c(C)c3c(OC)cc(C)cc3oc2=O)c1,/,/,/,/,/,-2%
O=C1NC2c3c(Cl)sc(Cl)c3C(=O)C2O1 (centres undefined),-7%,-21%,4%,-1%,8%,40µM*
S=c1[nH]nc(COc2ccc3ccccc3c2)o1,9%,-2%,-8%,3%,3%,40µM*
CCOc1cc(-c2noc(-c3ncn4c3COC(c3ccc(F)cc3)C4)n2)ccc1OC (centres undefined),/,/,/,/,/,0%
O=C(COc1ccc(-c2nnc3n2CCCC3)cc1)Nc1ccccc1,/,/,/,/,/,52%
CCCCc1c(-c2ccccc2OC)ncn1Cc1ccccc1C,/,/,/,/,/,28µM*
Cc1ccc(/C=C/C(=O)c2ccccc2)o1,/,/,/,/,/,14µM*
O=C(CSc1nc2ccccc2nc1N1CCCC1)Nc1ccc(Cl)cc1,-4%,5%,-20%,1%,4%,-6%
CCCNc1c(NC(=O)COc2ccc(C)cc2)c(=O)oc2ccccc12,/,/,/,/,/,-6%
CC(C)CCn1c(NCc2ccco2)nc2c1c(=O)[nH]c(=O)n2C,/,/,/,/,/,7%
S=C(NN=C1CCCCCC1)Nc1ccc(Cl)cc1,4%,-2%,-8%,7%,19%,?
COC(=O)c1cc(-c2ccco2)nc2c(Cl)cccc12,/,/,/,/,/,22µM*
Cc1cc(C(F)(F)F)c(C#N)c(=S)[nH]1,/,/,/,/,/,16µM*
CC1Sc2ccc(C(=O)OCc3ccccc3Cl)cc2NC1=O (centres undefined),0%,3%,-14%,50µM*,0%,?
COCCCNc1nc2ccccc2nc1NS(=O)(=O)c1cc(Cl)ccc1Cl,-8%,1%,-20%,2%,0%,40µM*
COc1cccc(C2Nc3c(F)cc(Br)cc3C3C=CCC32)c1OC (centres undefined),-3%,-6%,-8%,-3%,-6%,-14%
Cc1ccccc1NC(=O)C1=Cc2sc3c(c2CS1)CCCC3,/,/,/,/,/,20µM*
CCNC(=O)NC(=O)C(C)OC(=O)c1cc(-c2ccco2)nc2ccccc12 (centres undefined),/,/,/,/,/,13µM*
Cc1ccc(NC(=O)Cc2n[nH]c(=O)c3ccccc23)cc1F,/,/,/,/,/,-16%

# From PubChem BioAssay
